Records with an inconclusive call do not appear. Where a call stands in place of a potency, no number is given. The source made the active and inactive calls. The call rests on the fitted dose curve; in most records, active means well fitted inhibition curve with a large enough effect; inconclusive means small, poorly fitted or top-dose-only effect; inactive means flat fitted curve, though single readings scatter.

For this assay, the target named is Calcium and integrin-binding protein 1 (Homo sapiens) (UniProt Q99828). Briefly: Primary qHTS for Identification of Calcium Integrin Binding Protein 1 (CIB1) Competitor (AID 1508620).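 Further: GST tagged CIB1 binding a fluorescein labelled alphaIIb integrin peptide tracer; top concentration of the series differs between compounds.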 The following applies: CIB1-GST / FITC-alphaIIb peptide fluorescence polarization; series mostly up to 114 µM. In short, it runs like this: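 Fluorescence polarization competition: CIB1-GST (1 uM final) preincubated with compound 15 min at room temperature, then FITC-labeled alphaIIb peptide (100 nM final) added for another 15 min. Polarization read at Ex 480/Em 540.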
Sequence of Calcium and integrin-binding protein 1 (Homo sapiens) (Q99828 whole entry, looked up): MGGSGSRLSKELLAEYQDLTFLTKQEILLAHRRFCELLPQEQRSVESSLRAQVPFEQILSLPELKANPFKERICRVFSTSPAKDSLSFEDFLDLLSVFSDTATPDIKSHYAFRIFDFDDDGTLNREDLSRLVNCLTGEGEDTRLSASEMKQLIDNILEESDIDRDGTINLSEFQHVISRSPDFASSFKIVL
Regarding `O=S1(=O)N=C(Oc2ccccc2F)c2ccccc21`, the Potency result was “inactive”.

With `CC(=O)c1ccc(N2CCN(S(=O)(=O)c3ccc4c(c3)CCCN4C(C)=O)CC2)cc1`, the Potency result is “inactive”.

Take `Cc1nc(CCNc2ncnc3ccc(-c4ccc5c(c4)OCO5)cc23)cs1`: the Potency result is “inactive”.

Consider `O=C(Cc1ccc(Cl)c(Cl)c1)Nc1ccc(S(=O)(=O)NCc2ccco2)cc1`, for which the Potency result is “inactive”.

Consider `O=C(Cc1ccc(Cl)c(Cl)c1)Nc1ccc(S(=O)(=O)Nc2cccc(O)c2)cc1`, for which the Potency entry was “inactive”.

As for `COc1ccc(C2Nc3ccccc3C(=O)N2Cc2ccccc2C)cc1COc1ccc(NC(C)=O)cc1` (centres undefined), the Potency result was “inactive”.

For the molecule `CCOC(=O)c1ccc(-c2ccc3ncnc(N(C)Cc4ccc(C)o4)c3c2)o1`, the Potency entry is “inactive”.

In the case of `N#Cc1nc(Nc2cccc(Br)c2)nc(NC2CCCC2)n1`, the Potency result is “inactive”.

Regarding `Cc1ccc(-c2ccc(=O)n(CC(=O)NCc3ncc[nH]3)n2)cc1`, the Potency entry was “inactive”.

With `Fc1cc(Nc2nc(-c3ccncc3)nc3ccccc23)ccc1-c1ccc(F)c(F)c1F`, the Potency result is “inactive”.

In the case of `O=C(NC(c1ccco1)c1cc(Cl)c2cccnc2c1O)c1ccc(F)c(F)c1` (centres undefined), the Potency result was “inactive”.

On to `Cc1ccc(-c2ccc(CNc3nc(-c4ccccc4C(C)C)nc4ccccc34)cc2)cn1`, for which the Potency entry was “inactive”.

In the case of `Cc1ccc(NS(=O)(=O)c2cc3c(cc2N2CCCCC2)NC(=O)CC3)cc1C`, the Potency entry is “inactive”.

Turning to `Cc1cc(NS(=O)(=O)CCNC(=O)Cc2ccc(Cl)c(Cl)c2)no1`, the Potency result was “inactive”.

For the molecule `CC(C)N1Cc2ccc(Nc3nn4c(=O)c5ccccc5nc4s3)cc2C1`, the Potency result is “inactive”.

On to `O=C(Cn1nc(-c2ccccc2)ccc1=O)NCCc1ccccc1`, for which the Potency result is “inactive”.

`O=C(OCC#CCSc1nnc(-c2cccc3ccccc23)s1)c1cccs1`: the Potency entry was “inactive”.

Regarding `CCc1ccccc1C(=O)N1CCc2cc(-c3nc(NC(=O)Cc4ccc5c(c4)OCO5)sc3C)ccc21`, the Potency entry was “inactive”.

For `COc1ccc(C2Cc3ccccc3C(=O)N2Cc2ccccc2)cc1COc1ccc(NC(C)=O)cc1` (centres undefined), the Potency result is “inactive”.

On to `Cc1cc(-c2nnc3n2CCCCC3)c(C)n1-c1ccc(Cl)c(Cl)c1`, for which the Potency entry is “inactive”.

For `O=C1c2ccccc2C(=O)N1c1cccc(=O)[nH]1`, the Potency result was “inactive”.

Take `Cc1ccnc(NC(=S)NCCN(C)c2cccc(C(F)(F)F)c2)c1`: the Potency result was “inactive”.

Take `N#Cc1ccc(N2CCN(S(=O)(=O)c3ccc4c(c3)CC(=O)N4)CC2)cc1`: the Potency entry is “inactive”.

Consider `O=C1CCc2cc(S(=O)(=O)Nc3ccc(F)cc3)ccc2N1`, for which the Potency entry was “inactive”.

In the case of `COc1cccc(NC(=S)N2CCN(c3ncc(C(F)(F)F)cc3Cl)CC2)n1`, the Potency result was “inactive”.

`COc1ccc(NC(=S)N2CCN(c3cccc(C(F)(F)F)c3)CC2)nc1`: the Potency entry is “inactive”.

As for `N#Cc1nc(Nc2cccc(C(F)(F)F)c2)nc(NC2CCCC2)n1`, the Potency entry is “inactive”.

As to `CCC(=O)NC(C)c1cc(Cl)c2cccnc2c1O` (centres undefined), the Potency entry was “inactive”.

Regarding `O=C(/C=C/c1ccccc1Cl)Nc1cccc([S+](=O)([O-])Nc2ccccc2F)c1`, the Potency entry is “inactive”.

Take `Cc1csc(CNc2ncnc3ccc(-c4ccccc4Cl)cc23)c1`: the Potency result was “inactive”.

With `O=C(Cc1nnc(-c2cc3ccccc3[nH]2)s1)Nc1cc(C(F)(F)F)ccc1Cl`, the Potency result was “inactive”.

`O=C(NC1CCCc2c1cnn2-c1ccc(F)cc1F)c1ccccc1` (centres undefined): the Potency result is “inactive”.

For `CC(=O)Nc1cccc(S(=O)(=O)N2CCCN(S(=O)(=O)c3ccc4c(c3)OCCO4)CC2)c1`, the Potency entry is “inactive”.

For the molecule `Cc1cccc(S(=O)(=O)N2CCN(S(=O)(=O)c3ccc4c(c3)OCCO4)CC2)c1`, the Potency entry was “inactive”.

For `Cc1ccc(OCCn2c(CCNC(=O)c3ccccc3C)nc3ccccc32)cc1`, the Potency result is “inactive”.

`CCOc1cccc(-c2cc(-c3n[nH]c(=S)n3CC)c3ccccc3n2)c1`: the Potency result is “inactive”.

In the case of `CN1C(=O)Cc2cc([S+](=O)([O-])N3CCN([S+](=O)([O-])c4c(F)cccc4F)CC3)ccc21`, the Potency entry is “inactive”.

For `COc1cc(OC)cc(-c2nnc3n2N=C(c2ccccc2OC)CS3)c1`, the Potency result was “inactive”.

`COc1ccc([C@H]2[C@H](c3ccccc3)C(=O)N2Cc2ccccc2)cc1COc1ccc(NC(C)=O)cc1`: the Potency entry was “inactive”.

Source of the values: PubChem BioAssay (NCATS).
